Several values for one entry are separate records, joined by “and”; a condition that tells them apart may be missing. Equal values may be shown once. Results filed as inconclusive are left out. Some compounds were tested as several samples or in several runs, with calls that do not always agree. Activity calls are given as the source filed them. The calls were made as follows: active = hit-call score of the fitted dose curve at least 0.9, where 1 is the maximum; inconclusive = response in the unintended direction; inactive = score below 0.9.
system: zebrafish Androgen Receptor (AR), gene 100005148; assay: ATG_zfAR_XSP1: Attagene TRANS-FACTORIAL Multi-Species (XSP1) HepG2 Assay for zebrafish Androgen Receptor (AR) (AID 2283771)
Summary of the method: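 Gain-of-signal versus DMSO was measured as reporter transcripts quantified by RT-PCR, fluorescent labelling and capillary electrophoresis after 24 h chemical exposure. The cells were HepG2 expressing a chimeric zebrafish AR-GAL4, co-stimulated with 3 nM 6-alpha-fluorotestosterone.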

| Structure (SMILES) | outcome |
| --- | --- |
| Oc1cc(Cl)ccc1Oc1ccc(Cl)cc1Cl | inactive |
| O=S1OCC2C(CO1)C1(Cl)C(Cl)=C(Cl)C2(Cl)C1(Cl)Cl (stereo unspecified) | inactive |
| CC1(C)C(C=C(Cl)Cl)C1C(=O)OC(C#N)c1ccc(F)c(Oc2ccccc2)c1 (stereo unspecified) | inactive |

target: zebrafish Estrogen Receptor (ESR1), esr1 (gene 259252) (UniProt P57717); assay: ATG_zfER1_XSP1: Attagene TRANS-FACTORIAL Multi-Species (XSP1) HepG2 Assay for zebrafish Estrogen Receptor (ESR1) (AID 2283772)
Summary of the method: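 HepG2 cells were transiently transfected with multiplexed GAL4-UAS reporter units driven by chimeric NR-GAL4 proteins, dosed for 24 h with 3 nM 6-alpha-fluorotestosterone present, and reporter mRNA quantified by RT-PCR and capillary electrophoresis versus DMSO.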

Sequence of zebrafish Estrogen Receptor (ESR1), esr1 (gene 259252) (P57717 whole entry, looked up, the tested form may be a part): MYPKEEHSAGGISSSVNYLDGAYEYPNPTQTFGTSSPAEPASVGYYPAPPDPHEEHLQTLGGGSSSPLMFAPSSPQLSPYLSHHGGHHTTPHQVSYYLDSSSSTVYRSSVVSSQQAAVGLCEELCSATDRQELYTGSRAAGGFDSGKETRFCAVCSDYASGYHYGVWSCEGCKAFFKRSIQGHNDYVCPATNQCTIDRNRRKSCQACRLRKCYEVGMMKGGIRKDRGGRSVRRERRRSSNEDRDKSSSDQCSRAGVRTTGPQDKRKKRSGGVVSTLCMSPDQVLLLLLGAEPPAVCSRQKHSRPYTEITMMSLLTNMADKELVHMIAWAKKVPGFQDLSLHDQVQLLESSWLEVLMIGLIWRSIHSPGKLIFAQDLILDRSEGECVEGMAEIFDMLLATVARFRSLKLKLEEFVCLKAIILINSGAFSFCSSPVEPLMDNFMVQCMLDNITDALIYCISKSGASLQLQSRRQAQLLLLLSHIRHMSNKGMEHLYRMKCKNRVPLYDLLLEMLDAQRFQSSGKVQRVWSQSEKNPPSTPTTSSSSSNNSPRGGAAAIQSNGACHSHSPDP

| Structure (SMILES) | outcome |
| --- | --- |
| CCCN(CCC)c1c([N+](=O)[O-])cc(C(F)(F)F)cc1[N+](=O)[O-] | inactive |
| Oc1cc(Cl)ccc1Oc1ccc(Cl)cc1Cl | inactive |
| COP(=S)(OC)Oc1ccc(SC)c(C)c1 | inactive |
| Oc1ccc(Cl)cc1Cc1ccccc1 | inactive |
| CCCN(CCOc1c(Cl)cc(Cl)cc1Cl)C(=O)n1ccnc1 | inactive |

system: zebrafish Estrogen Receptor (ESR2B), gene 317733; assay: ATG_zfER2b_XSP1: Attagene TRANS-FACTORIAL Multi-Species (XSP1) HepG2 Assay for zebrafish Estrogen Receptor (ESR2B) (AID 2283773)
Summary of the method: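 Human hepatoma HepG2, transiently transfected with multi-reporter units; exogenous zebrafish ESR2B-Gal4 activity measured. Exposure 24 h alongside 3 nM 6-alpha-fluorotestosterone to partly stimulate AR.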

| Structure (SMILES) | AC50 | outcome |
| --- | --- | --- |
| CCCN(CCC)c1c([N+](=O)[O-])cc(C(F)(F)F)cc1[N+](=O)[O-] | 44.3 µM (active) | – |
| O=S1OCC2C(CO1)C1(Cl)C(Cl)=C(Cl)C2(Cl)C1(Cl)Cl (stereo unspecified) | 4.8 µM (active) | – |
| CC1(C)C(C=C(Cl)Cl)C1C(=O)OC(C#N)c1ccc(F)c(Oc2ccccc2)c1 (stereo unspecified) | 35.5 µM (active) | – |
| O=S(=O)(O)C(F)(F)C(F)(F)C(F)(F)C(F)(F)C(F)(F)C(F)(F)C(F)(F)C(F)(F)F | – | inactive |
| COP(=S)(OC)Oc1ccc(SC)c(C)c1 | 66.9 µM (active) | – |
| CCOCN(C(=O)CCl)c1c(C)cccc1CC | 29.5 µM (active) | – |
| Oc1ccc(Cl)cc1Cc1ccccc1 | 3.36 µM (active) | – |
| CCCN(CCOc1c(Cl)cc(Cl)cc1Cl)C(=O)n1ccnc1 | – | inactive |

system: frog Estrogen Receptor (ESR2), gene 100174814; assay: ATG_frER2_XSP1: Attagene TRANS-FACTORIAL Multi-Species (XSP1) HepG2 Assay for frog Estrogen Receptor (ESR2) (AID 2283774)
Summary of the method: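 Multiplexed TRANS-format reporter assay in human hepatoma HepG2: chimeric nuclear receptor-Gal4 activity reported as mRNA induction at 24 h, detected by fluorescent RT-PCR products on capillary electrophoresis and fitted upward from DMSO baseline.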

| Structure (SMILES) | AC50 | outcome |
| --- | --- | --- |
| CCCN(CCC)c1c([N+](=O)[O-])cc(C(F)(F)F)cc1[N+](=O)[O-] | 33.1 µM (active) | – |
| Oc1cc(Cl)ccc1Oc1ccc(Cl)cc1Cl | 7.05 µM (active) | – |
| O=S1OCC2C(CO1)C1(Cl)C(Cl)=C(Cl)C2(Cl)C1(Cl)Cl (stereo unspecified) | 10 µM (active) | – |
| CC1(C)C(C=C(Cl)Cl)C1C(=O)OC(C#N)c1ccc(F)c(Oc2ccccc2)c1 (stereo unspecified) | 27 µM (active) | – |
| O=S(=O)(O)C(F)(F)C(F)(F)C(F)(F)C(F)(F)C(F)(F)C(F)(F)C(F)(F)C(F)(F)F | 49.8 µM (active) | – |
| COP(=S)(OC)Oc1ccc(SC)c(C)c1 | 11.8 µM (active) | – |
| CCOCN(C(=O)CCl)c1c(C)cccc1CC | 77.1 µM (active) | – |
| Oc1ccc(Cl)cc1Cc1ccccc1 | 2.69 µM (active) | – |
| CCCN(CCOc1c(Cl)cc(Cl)cc1Cl)C(=O)n1ccnc1 | – | inactive |

system: not listed separately; assay: ACEA_AR_agonist_AUC_viability: ACEA Biosciences xCELLigence Real-Time Cell Analysis on Androgen Receptor Agonism for Viability (AID 2283775);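 as to AC50: viability read 80 hours after compound addition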
Summary of the method: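 Viability endpoint from xCELLigence impedance in 22Rv1 prostate cells at 80 h. Eight-point series, 100 uM maximum final.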

| Structure (SMILES) | outcome | AC50 |
| --- | --- | --- |
| CCC(C)Nc1c([N+](=O)[O-])cc(C(C)(C)C)cc1[N+](=O)[O-] (stereo unspecified) | inactive | – |
| CCCN(CCC)c1c([N+](=O)[O-])cc(C(F)(F)F)cc1[N+](=O)[O-] | – | 80.7 µM (active) |
| CNC(=O)Oc1cccc(N=CN(C)C)c1 | inactive | – |
| Oc1cc(Cl)ccc1Oc1ccc(Cl)cc1Cl | – | 17.3 µM (active) |
| O=C1c2ccccc2C(=O)N1SC(Cl)(Cl)Cl | – | 8.53 µM (active) |
| O=S1OCC2C(CO1)C1(Cl)C(Cl)=C(Cl)C2(Cl)C1(Cl)Cl (stereo unspecified) | – | 23.1 µM (active) |
| O=C(Nc1ccccc1)Nc1cnns1 | – | 28.6 µM (active) |
| N#CN | inactive | – |
| CC1(C)C(C=C(Cl)Cl)C1C(=O)OC(C#N)c1ccc(F)c(Oc2ccccc2)c1 (stereo unspecified) | – | 67.2 µM (active) |
| O=S(=O)(O)C(F)(F)C(F)(F)C(F)(F)C(F)(F)C(F)(F)C(F)(F)C(F)(F)C(F)(F)F | inactive | 50 µM (active) |
| COc1nn(CSP(=S)(OC)OC)c(=O)s1 | – | 78.7 µM (active) |
| CC1(c2ccc(Oc3ccccc3)cc2)OC(=O)N(Nc2ccccc2)C1=O (stereo unspecified) | – | 1.01 µM (active) |
| O=[N+]([O-])/N=C1\NCCN1Cc1ccc(Cl)nc1 | inactive | – |
| COP(=S)(OC)Oc1ccc(SC)c(C)c1 | inactive | – |
| CCOCN(C(=O)CCl)c1c(C)cccc1CC | – | 50 µM (active) |
| Oc1ccc(Cl)cc1Cc1ccccc1 | – | 18.2 µM (active) |
| CN1CSC(=S)N(C)C1 | – | 50 µM (active) |
| CCCN(CCOc1c(Cl)cc(Cl)cc1Cl)C(=O)n1ccnc1 | – | 37.3 µM (active) |

system: not listed separately; assay: ACEA_AR_antagonist_AUC_viability: ACEA Biosciences xCELLigence Real-Time Cell Analysis on Androgen Receptor Antagonism for Viability (AID 2283776);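 also: 22Rv1 human prostate cancer cells growing on impedance electrode plates; area under impedance growth curve at 80 h after dosing as viability; hits lower the growth signal relative to DMSO meaning cytotoxicity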
Summary of the method: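 Real-time electrical impedance tracks 22Rv1 proliferation after continuous compound exposure (top 100 uM final, 1:4 steps, 8 concentrations). The 80 h area-under-curve serves as the cytotoxicity readout relative to DMSO.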

| Structure (SMILES) | AC50 | outcome |
| --- | --- | --- |
| CCC(C)Nc1c([N+](=O)[O-])cc(C(C)(C)C)cc1[N+](=O)[O-] (stereo unspecified) | 36.6 µM (active) | – |
| CCCN(CCC)c1c([N+](=O)[O-])cc(C(F)(F)F)cc1[N+](=O)[O-] | 50 µM (active) | – |
| CNC(=O)Oc1cccc(N=CN(C)C)c1 | – | inactive |
| Oc1cc(Cl)ccc1Oc1ccc(Cl)cc1Cl | 12.9 µM (active) | – |
| COP(=S)(OC)Oc1ccc([N+](=O)[O-])cc1 | – | inactive |
| O=C1c2ccccc2C(=O)N1SC(Cl)(Cl)Cl | 19.2 µM (active) | – |
| COP(=O)(OC)OC=C(Cl)Cl | – | inactive |
| O=S1OCC2C(CO1)C1(Cl)C(Cl)=C(Cl)C2(Cl)C1(Cl)Cl (stereo unspecified) | 17.2 µM (active) | – |
| O=C(Nc1ccccc1)Nc1cnns1 | 50 µM (active) | – |
| N#CN | – | inactive |
| CC1(C)C(C=C(Cl)Cl)C1C(=O)OC(C#N)c1ccc(F)c(Oc2ccccc2)c1 (stereo unspecified) | 30.1 µM (active) | – |
| O=S(=O)(O)C(F)(F)C(F)(F)C(F)(F)C(F)(F)C(F)(F)C(F)(F)C(F)(F)C(F)(F)F | 31.4 µM (active) and 67.5 µM (active) | – |
| CNC(=O)CSP(=S)(OC)OC | – | inactive |
| COc1nn(CSP(=S)(OC)OC)c(=O)s1 | 92.6 µM (active) | – |
| CC1(c2ccc(Oc3ccccc3)cc2)OC(=O)N(Nc2ccccc2)C1=O (stereo unspecified) | 0.883 µM (active) | – |
| O=[N+]([O-])/N=C1\NCCN1Cc1ccc(Cl)nc1 | – | inactive |
| COP(=S)(OC)Oc1ccc(SC)c(C)c1 | 33.5 µM (active) | – |
| CCOCN(C(=O)CCl)c1c(C)cccc1CC | 40.9 µM (active) | – |
| CNC(=O)/C=C(\C)OP(=O)(OC)OC | – | inactive |
| Oc1ccc(Cl)cc1Cc1ccccc1 | 13.8 µM (active) | – |
| CN1CSC(=S)N(C)C1 | 31.5 µM (active) | – |
| CCCN(CCOc1c(Cl)cc(Cl)cc1Cl)C(=O)n1ccnc1 | 57.1 µM (active) | – |

From PubChem BioAssay (EPA / NIEHS)
